In the library only some 6.1% were active in any assay of this set; here they are far more common.
D1 agonist = human D1 receptor agonism; 360,000 tested, 1% active; HEK293 T-REx D1 cells, calcium flux, agonist mode; P21728; AID 504660; activation, % at 2 µM; in the data active = activation above about 30%; also: 0% is about no effect
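Tetracycline-induced HEK293 TREx D1 cells, force-coupled to calcium signalling, were dye-loaded with a no-wash calcium kit. Compound was pin-added after a 10 s baseline. Fluorescence was read kinetically at 1 cycle/s for 180 s, with calcium rises flagged as agonism.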
ERG-DNA inh = blocks human ERG Ets domain binding to DNA. 370,000 tested, 0.028% active. AID 624246. Potency, µM (highest dose often 76.9 µM), inactives show top-dose FP activity, negative = inhibition, hits mostly inhibitors. fluorescence polarization, His-ERG Ets domain / labelled DNA. P11308; active = well fitted inhibition curve with a large enough effect in the polarisation, with a control signal flat; inconclusive = small, poorly fitted or top-dose-only effect, or effect the other way, or a change in a side signal; inactive = no such curve, though single readings can be large or run the other way; the % refers to the polarisation;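 also: polarization taken with two DNA probes labelled with fluorescein and Texas red; potency is read from the fitted curve at half-maximal effect; % of control where 0% means no effect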
Target sequence (P11308 whole entry, looked up, the tested form may be a part): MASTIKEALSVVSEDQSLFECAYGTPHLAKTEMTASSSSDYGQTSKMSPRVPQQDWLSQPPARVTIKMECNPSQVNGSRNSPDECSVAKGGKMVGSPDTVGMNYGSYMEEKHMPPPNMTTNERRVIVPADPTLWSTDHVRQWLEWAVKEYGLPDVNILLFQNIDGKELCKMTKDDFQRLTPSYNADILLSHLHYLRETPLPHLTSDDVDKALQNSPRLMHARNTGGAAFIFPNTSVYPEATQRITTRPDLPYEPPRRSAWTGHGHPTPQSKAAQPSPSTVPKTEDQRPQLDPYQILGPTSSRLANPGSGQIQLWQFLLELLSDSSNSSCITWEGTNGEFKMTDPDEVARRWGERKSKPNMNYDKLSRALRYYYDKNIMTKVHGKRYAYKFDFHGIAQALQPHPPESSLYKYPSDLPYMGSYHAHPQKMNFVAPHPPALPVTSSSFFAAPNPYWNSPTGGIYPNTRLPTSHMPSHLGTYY
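His-tagged ERG Ets domain (1 uM in the protein solution; 300mM KCl, 50mM Tris-HCl, 1mM EDTA, 1mM DTT, pH 7.5) received compound, then a probe mix of 5 nM fluorescein-DNA and 100nM Texas-615-DNA. Fluorescence polarization was read for both dyes.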
D3 ag = agonists of human D3 dopamine receptor. D3R DiscoveRx beta-arrestin cells, luminescence, 90 min. max activation, %. 410,000 tested, 0.58% active; in the data active = max activation above about 30%; also: 0% is about no effect
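Agonist mode: compounds and dopamine controls were applied to plated cells for 90 min at 37 degrees C after an overnight attachment at 1500 cells/well. Luminescent read-out followed 30 - 60 minutes at room temperature with DiscoveRx detection reagent.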
D1 PAM = enhances dopamine response at the human D1 receptor. P21728. HEK293 TREx D1 cells, calcium flux, dopamine EC20 potentiation. potentiation, % at 10 µM. 360,000 tested, 0.036% active. AID 504651; in the data active = potentiation above about 30%; also: 0% is about no effect
D1 antagonist = blocks dopamine activation of the human D1 receptor; P21728; HEK293 TREx D1 cells, calcium flux, dopamine EC80; active compounds read low; activity change, negative = inhibition, % at 10 µM; 360,000 tested, 3.2% active; AID 504652; in the data active = activity change below about -30%; also: % is scaled to controls: 0 for no effect and ±100 for the full control effect
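Calcium flux readout: force-coupled, inducible Hek293 Trex D1 line, cells induced overnight at 30 C with tetracycline, dye-loaded 30–90 min at RT. Antagonism scored against EC80 dopamine challenge given 180 s after compound.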
DRD3 antagonist = antagonists of human D3 dopamine receptor | P35462 | D3R cells, DiscoveRx beta-arrestin luminescence, antagonist mode; active compounds read low | max response, negative = inhibition, % | 360,000 tested, 2.5% active | AID 652054; in the data active = max response below about -50%; inconclusive = no clear call, values can overlap the other calls; also: % is scaled to controls: 0 for no effect and ±100 for the full control effect
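Cells plated overnight at 1500 cells/well, then exposed to library compounds with dopamine controls for 90 minutes at 37 degrees C. DiscoveRx reagent added for 30–60 minutes at room temperature; luminescence read, quantitative HTS format.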
Numbers without * were called inactive; u = inconclusive; x = no result shown; ! = a repeat was not active.

SMILES | D1 agonist | ERG-DNA inh | D3 ag | D1 PAM | D1 antagonist | DRD3 antagonist
Cc1ccccc1CN1CCN(CC(=O)NCCCN2CCN(c3ccc(F)cc3)CC2)C1=O | 24 | 4% | -17 | -12 | -65* | u
CSc1nc(NC(C)(C)C)nc(Oc2ccc(=O)n(C)n2)n1 | 2 | -4% | -3 | -7 | -34* | -3
Cc1nn(Cc2ccccc2)c(C)c1CCC(=O)O | 0 | -10% | 1 | -6 | -83* | 28
Cc1ccc(N2C(=O)N(C(C)C)C(C)(C)CC2(C)O)cc1 (stereo not drawn) | 0 | -4% | 0 | -7 | -28 | -13
O=C(NCC1CCCN1S(=O)(=O)c1cccs1)C(=O)Nc1cccc(F)c1 (stereo not drawn) | 9 | 1% | -2 | -3 | -1 | -2
CC(=O)N1CCN(c2nc(N)c(C#N)c(CC#N)c2C#N)CC1 | 2 | 28% | 1 | -11 | -65* | -11
CC[C@]12c3[nH]c4ccc(OC)cc4c3CCN1C(=O)C(CC(=O)NCCCN(C)C)C[C@@H]2C(=O)N1CCN(C(=O)C2CC2)CC1 (stereo partly drawn) | x | 6% | 11 | x | x | 0
CCOC(=O)N1CCN(c2c(N3CCC(N4CCCCC4)CC3)c(=O)c2=O)CC1 | 2 | 4% | -5 | x | 0 | -21
Cc1cc(-n2c(C)cc(C(=O)COc3ccccc3[N+](=O)[O-])c2C)no1 | 0 | -11% | -2 | -2 | -22 | -15
Cc1cccc(NC2=C/C(=N/S(=O)(=O)c3cccs3)c3ccccc3C2=O)c1 | 6 | -10% | -15 | -2 | 3 | -93*
c1ccc(CN2CCN(C(c3ccccc3)c3ccccc3)CC2)cc1 | 4 | 0% | -11 | -6 | 5 | -70*
Clc1ccc(CCNC(c2ccc(Cl)cc2)c2nnc(-c3ccccc3)o2)cc1 (stereo not drawn) | 35* | 1% | -11 | -2 | 9 | x
CN1CCN(c2ccc([N+](=O)[O-])cc2C(=O)c2ccc(Br)cc2)CC1 | 5 | -8% | -9 | -7 | 4 | -56*
Cc1cc(C(=O)N/N=C/c2sccc2C)no1 | 4 | 4% | -24 | -3 | -2 | -13
CCOc1ccc(C2c3[nH]c4ccccc4c3CCN2CCCn2cccn2)cc1 (stereo not drawn) | 1 | 1% | -5 | -3 | -20 | -14
Cc1cccc(N2CCN(CCNC(=O)Nc3ccc(Cl)cc3)CC2)c1C | 30* | 0% | 10 | -3 | -33* | x
CCN(CC)c1ccc(/C=C/c2cc(-c3ccccc3)c3ccccc3n2)cc1 | 325* | 10% | 5 | 17 | -57* | 5
CCOC(=O)Nc1ccc(C)cc1NC(=O)OCC | 2 | 0% | -3 | 7 | -11 | -12
COc1ccc(C(=O)N/C(=C\c2ccco2)C(=O)NCCCn2ccnc2)cc1 | 2 | -10% | -17 | -8 | -7 | -55*
CCN(CC)CCn1c(=O)c(Cc2ccc(OC)cc2)nc2ccccc21 | x | x | -27 | x | x | x
O=[N+]([O-])c1cc(CSC2=NCCN2)ccc1O | 0 | 9% | 1 | 2 | -55* | -12
COc1cc(C(=O)OCC(=O)N2c3ccccc3NC(=O)C2(C)C)ccc1OCC(C)C | 10 | -10% | 4 | 6 | 28 | 22
Cc1ccc(S(=O)(=O)n2ccc3cccnc32)cc1 | -1 | -6% | 9 | -4 | 7 | 10
CCCN1C(=O)/C(=C\C=C2/C=CN(CC)c3ccccc32)SC1=S | 1 | 31% | 3 | -1 | 2 | -12
Cc1nnc(-c2ccccc2)c(=O)n1/N=C/c1c(O)ccc2ccccc12 | 113* | 28% | 8 | -5 | -24 | 0
C[C@@H]1CN=C2N(CCNC(=O)CCC3CCCCC3)[C@H](Cc3ccc(O)cc3)CN21 | 0 | -1% | -38 | 0 | 15 | u
Cc1ccc(Cl)cc1NS(=O)(=O)c1ccc(-n2cccn2)cc1 | 13 | 4% | -8 | -10 | -30* | 1
COc1cccc(/C=C/C(=C2/C(=O)N(c3ccccc3)N=C2C)c2ccc(Br)cc2)c1OC | 0 | 0% | -6 | -11 | -85* | 4
CSc1ccccc1NC(=O)CN(C)C(=O)CNC(=O)c1ccc(Oc2ccccc2)cc1 | x | x | 4 | x | x | 18
COc1cccc(/C=C/c2ccc3cccc(O)c3n2)c1OC | 6 | 1% | -20 | 0 | 5 | -160*

Screening results deposited in PubChem by National Center for Advancing Translational Sciences (NCATS).
